Most compounds without a hit are left out; they make up all but 1.3% or so of the library.
VACV Venus inh – inhibitors of vaccinia virus (Venus reporter); Vaccinia virus Venus reporter expression, fluorescence; Potency, µM (top dose mostly 36.5 µM), most hits filed as inhibitors; AID 720580; hit rate 0.46% among 330,000; calls by dose curve; tested in A549 cells; further: nearly all actives have a fitted effect of over 30% in size
AmpC no deterg – AmpC beta-lactamase inhibition without detergent. P00811. AmpC nitrocefin hydrolysis, absorbance 480 nm, 0.0001% Triton. hit rate 0.52% among 330,000. Potency, µM (titrated, usually from 57.1 µM), usual class: inhibitors; further: nearly all actives have a fitted effect of over 20% in size
Target sequence (P00811 whole entry, looked up): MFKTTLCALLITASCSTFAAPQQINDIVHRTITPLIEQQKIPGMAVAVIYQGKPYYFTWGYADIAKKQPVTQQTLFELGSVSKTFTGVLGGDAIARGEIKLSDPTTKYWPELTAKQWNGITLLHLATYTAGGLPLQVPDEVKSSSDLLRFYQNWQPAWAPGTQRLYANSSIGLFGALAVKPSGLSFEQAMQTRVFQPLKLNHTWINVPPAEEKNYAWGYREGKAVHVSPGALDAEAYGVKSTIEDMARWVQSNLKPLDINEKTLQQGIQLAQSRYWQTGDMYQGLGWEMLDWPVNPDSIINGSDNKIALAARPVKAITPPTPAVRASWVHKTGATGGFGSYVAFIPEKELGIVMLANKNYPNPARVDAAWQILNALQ
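AmpC (5.3 nM in the dispensed reagent) in 20 mM phosphate pH 7.0 with 0.01% (detergent screen) or 0.0001% Triton X-100 was preincubated with compounds for 15 min at room temperature. Nitrocefin was then added from an 800 uM solution, and hydrolysis was followed at 480 nm.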
SARS PLP yeast – inhibitors of SARS-CoV papain-like protease in yeast; hit rate 0.19% among 330,000; S. cerevisiae expressing SARS-CoV PLpro, growth rescue; Potency, µM (titrated, usually from 32.9 µM), hits mostly activators; calls by dose curve; further: nearly all actives have a fitted effect of over 55% in size
Vaccinia mCherry – vaccinia inhibition (mCherry reporter); Potency, µM (highest dose often 36.5 µM), hits mostly inhibitors; Vaccinia virus mCherry reporter infection, fluorescence; hit rate 0.63% among 310,000; calls by dose curve; tested in A549 cells; further: nearly all actives have a fitted effect of over 35% in size
AmpC inh detg – AmpC beta-lactamase inhibition with detergent present. Potency, µM (titrated, usually from 114 µM), actives largely listed as inhibitors. AmpC hydrolysis of nitrocefin, absorbance 480 nm, 0.01% Triton. hit rate 0.041% among 370,000. P00811; further: nearly all actives have a fitted effect of over 25% in size
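AmpC (5.3 nM in the dispensed reagent) in 20 mM phosphate pH 7.0 with 0.01% (detergent screen) or 0.0001% Triton X-100 was preincubated with compounds for 15 min at room temperature. Nitrocefin was then added from an 800 uM solution, and hydrolysis was followed at 480 nm.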
Each line names hits and unclear results; the compound was inactive in the other large screens. Unless noted, the call rests on the fitted dose curve; in most records, active means well fitted curve in the direction sought with a large enough effect; inconclusive means small, poorly fitted or top-dose-only effect, or another doubt; inactive means no such curve, though single readings can be large; an effect the other way counts as inactive or inconclusive.

COc1ccc(Oc2nc(SC)nc3ccccc23)cc1	AmpC no deterg 0.16µM (no result: Vaccinia mCherry)
O=C(N/N=C(\c1ccccc1)c1cccnc1)c1ccc(O)cc1	none
CN1CCN(c2nc3c(c(=O)n(C)c(=O)n3C)n2CC(N)=O)CC1	AmpC inh detg 32µM
CN1CCN(S(=O)(=O)c2cnc(Cl)c(Br)c2)CC1	VACV Venus inh inconclusive, Vaccinia mCherry 13µM
CN(CCO)C(=O)c1cn(C2CCCN(Cc3cccc4ccccc34)C2)nn1 (configuration not stated)	none (no result: AmpC no deterg, SARS PLP yeast, AmpC inh detg)
O=C(CCl)NCCCCCCCCCNC(=O)CCl	VACV Venus inh 5.6µM, SARS PLP yeast inconclusive, Vaccinia mCherry 14µM
Cc1ccn(CCC(=O)NCC2Cc3cc(Cl)cc(-c4ccc5[nH]ccc5c4)c3O2)n1 (configuration not stated)	none (no result: AmpC no deterg, SARS PLP yeast, AmpC inh detg)
O=C(/C=C/c1cccc([N+](=O)[O-])c1)Nc1cccc(NC(=O)c2ccco2)c1	AmpC no deterg 3.2µM, AmpC inh detg inconclusive
O=C(CN1C(=O)c2ccccc2C1=O)NCC1Cc2cccc(-c3ncccn3)c2O1 (configuration not stated)	none (no result: AmpC no deterg, SARS PLP yeast, AmpC inh detg)
O=C1NC(=Nc2ccc(O)cc2)S/C1=C\C=C\c1ccco1	AmpC no deterg 18µM, Vaccinia mCherry inconclusive
O=Nc1c(O)n(Cc2ccc(Cl)c(Cl)c2)c2ccccc12	AmpC no deterg 2.5µM (no result: VACV Venus inh, Vaccinia mCherry)
CCn1c(-c2cccnc2)nc2cc(NC(=O)COC)cc(C(=O)N3CCc4ccccc4C3)c21	none (no result: AmpC no deterg, SARS PLP yeast, AmpC inh detg)
CCCn1c2ccccc2c2nnc(SCC(=O)Nc3cc(C)on3)nc21	VACV Venus inh 10µM (no result: Vaccinia mCherry)
CCCOc1cccc(-c2cc(C(=O)N/N=C/c3ccccn3)c3ccccc3n2)c1	Vaccinia mCherry inconclusive, AmpC inh detg inconclusive
COc1cc(CN2CCOc3ccc(CN4CCC(O)(c5cccnc5)CC4)cc3C2)cc(OC)c1	none (no result: AmpC no deterg, SARS PLP yeast, AmpC inh detg)
O=C(CSCc1ccccc1)NNC(=S)Nc1cccc(Cl)c1Cl	AmpC no deterg 0.16µM, AmpC inh detg inconclusive (no result: Vaccinia mCherry)
Cc1ccc2nc3sc(C(=O)Nc4ccc(N5CCOCC5)cc4)c(N)c3cc2c1	AmpC no deterg 0.35µM (no result: VACV Venus inh, Vaccinia mCherry)
COc1cccc(-c2nc(-c3ccccc3)c(-c3ccccc3)[nH]2)c1OCC(=O)O	AmpC inh detg inconclusive (no result: VACV Venus inh, Vaccinia mCherry)
O=C(CCC1N=C2c3ccccc3N=C(SCc3ccc(F)cc3)N2C1=O)N1CCN(c2ccccc2)CC1 (configuration not stated)	none (no result: AmpC no deterg, SARS PLP yeast)
CCOC(=O)CCC(=O)N1CCOCCN(C(=O)CCC(=O)OCC)CCOCC1	none
COc1ccc(C(=O)NC(c2ccc(OC)c(OC)c2)c2cc(Cl)c3cccnc3c2O)cc1 (configuration not stated)	VACV Venus inh inconclusive, Vaccinia mCherry 4.5µM (no result: AmpC no deterg, SARS PLP yeast, AmpC inh detg)
COc1ccc(/C=C/C(=O)c2ccccc2)cc1COc1ccc(F)cc1	none (no result: VACV Venus inh, Vaccinia mCherry)
Nc1nc(=O)n(C2OC(CO)C(O)C2O)cc1F (configuration not stated)	Vaccinia mCherry 2µM (no result: AmpC no deterg, SARS PLP yeast, AmpC inh detg)
O=C(N/N=C/c1ccccn1)c1ccc(Cl)cc1	Vaccinia mCherry 3.2µM, AmpC inh detg inconclusive
COc1cccc(C(=O)NC(c2ccc(Cl)cc2)c2cc(Cl)c3cccnc3c2O)c1 (configuration not stated)	VACV Venus inh inconclusive, Vaccinia mCherry 10µM (no result: AmpC no deterg, SARS PLP yeast)
CCCCCCn1c(=O)c(F)cn(Cc2ccc(OC)c([N+](=O)[O-])c2)c1=O	AmpC no deterg 0.14µM
COc1ccc2ccccc2c1/C=N/NC(=O)c1cccc(Br)c1	AmpC inh detg inconclusive
CC12CCC(C(=O)N(CSC(=S)N/N=C\c3ccccc3)C1=O)C2(C)C (configuration not stated)	SARS PLP yeast 10µM, AmpC inh detg inconclusive
COc1ccccc1CNC(=O)CCC1N=C2c3ccccc3N=C(SCc3ccc(C)cc3)N2C1=O (configuration not stated)	VACV Venus inh inconclusive, Vaccinia mCherry inconclusive (no result: AmpC no deterg, SARS PLP yeast)
Cc1ccc(C(=O)NCCc2nnc3n2CCN(Cc2cc(C)cc(C)c2)CC3)cc1	none (no result: AmpC no deterg, SARS PLP yeast, AmpC inh detg)
CC(=O)N[C@@H](C)C(=O)NCC1Cc2cc(C)cc(-c3cnccn3)c2O1 (some centres not stated)	none (no result: AmpC no deterg, SARS PLP yeast, AmpC inh detg)
CCCc1nc2c(=O)n(C)c(=O)nc-2n(C)n1	VACV Venus inh 1µM, Vaccinia mCherry inconclusive

Source: PubChem BioAssay
